{
  "source": "PubChem BioAssay AID2521",
  "about": "(Sanford-Burnham Center for Chemical Genomics, 2010)",
  "note": "Among all 330,000 compounds or so, about 1,100 (0.33%) were called active. Only a selection was taken, and actives are over-represented in it overall. Unmarked numbers belong to inactive results.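 Rule for the calls: active = inhibition above about 40% at 20 µM (limit read from the data); inactive = the rest.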",
  "data": [
    {"biological_target": "Apelin receptor (Homo sapiens) (UniProt P35414)", "sequence (P35414 whole entry, looked up)": "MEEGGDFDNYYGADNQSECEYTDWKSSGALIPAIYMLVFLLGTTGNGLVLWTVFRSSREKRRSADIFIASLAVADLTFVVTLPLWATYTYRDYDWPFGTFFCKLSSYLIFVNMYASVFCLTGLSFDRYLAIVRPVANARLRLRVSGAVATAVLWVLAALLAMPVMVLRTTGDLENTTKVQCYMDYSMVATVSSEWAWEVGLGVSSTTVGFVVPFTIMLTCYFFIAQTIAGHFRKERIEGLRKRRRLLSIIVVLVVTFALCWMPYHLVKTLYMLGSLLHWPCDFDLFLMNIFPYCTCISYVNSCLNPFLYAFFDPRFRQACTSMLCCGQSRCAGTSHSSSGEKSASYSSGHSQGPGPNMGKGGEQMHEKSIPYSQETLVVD", "experiment": "antagonists of human apelin receptor APJ, primary screen, CHO-K1 cells, beta-arrestin complementation, luminescence (AID 2521);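 note: cells challenged with 10 nM apelin-13 agonist together with compound; plate controls were apelin-13 plus DMSO wells for no effect and DMSO wells lacking apelin-13 for full effect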", "conditions": "at 20 µM, stronger effect = higher value", "values": [
      {"smiles": "CC(=O)Nc1ccc(NC(=O)c2sc3nc4c(c(-c5ccc(C)cc5)c3c2N)CCC4)cc1", "inhibition": "41.5% (active)"},
      {"smiles": "CC(C)(C)c1ccc(NC(=O)COC(=O)CCc2nc3ccccc3c(=O)[nH]2)cc1", "inhibition": "9.52%"},
      {"smiles": "COc1ccc(N2CC(NS(=O)(=O)c3ccc4ccccc4c3)CC2=O)cc1", "note": "(configuration not stated)", "inhibition": "1.28%"},
      {"smiles": "CC(=O)C1=C(O)C(=O)N(c2cccnc2)C1c1ccc([N+](=O)[O-])cc1", "note": "(configuration not stated)", "inhibition": "5.89%"},
      {"smiles": "CCOC(=O)N/N=C/c1cccnc1", "inhibition": "11.3%"},
      {"smiles": "CCOC(=O)CCNC(=O)N1CCCC(C(=O)c2ccccc2SC)C1", "note": "(configuration not stated)", "inhibition": "-13.5%"},
      {"smiles": "O=C(C1CC(=O)N(c2ccc(Br)cc2)C1)N1CCCC1", "note": "(configuration not stated)", "inhibition": "-9.51%"},
      {"smiles": "CCCOc1ccc(N2CC(C(=O)Nc3ccccn3)CC2=O)cc1", "note": "(configuration not stated)", "inhibition": "-12.1%"},
      {"smiles": "c1ccc(Cc2nn3c(Cn4cnc5ccccc54)nnc3s2)cc1", "inhibition": "7.67%"},
      {"smiles": "COC(=O)c1ccc(NCC(=O)N2CCCCCC2)cc1", "inhibition": "-5.46%"},
      {"smiles": "CC(C)C[C@@H](N)c1nnc(SCC(=O)c2ccc(Cl)cc2)o1", "inhibition": "6.62%"},
      {"smiles": "CC(CN1CCOCC1)OC(=O)c1ccc(Cl)cc1Cl", "note": "(configuration not stated)", "inhibition": "-5.38%"},
      {"smiles": "CN(C)S(=O)(=O)c1cccc(NC(=S)N/N=C/C(=O)c2ccccc2)c1", "inhibition": "41.5% (active)"},
      {"smiles": "O=C(CN1C(=O)NC2(CCCC2)C1=O)Nc1ccc(F)c(F)c1F", "inhibition": "8.35%"},
      {"smiles": "O=C(NNC(=S)NC1CC2CCC1C2)c1ccc(Cl)cc1", "note": "(configuration not stated)", "inhibition": "-4.76%"},
      {"smiles": "CCN(CC)CCCSc1nc2ccccc2s1", "inhibition": "5.23%"},
      {"smiles": "Cc1ccc(C(=O)COC(=O)c2cccc(N3C(=O)c4c(C)nc5ccccc5c4C3=O)c2)cc1C", "inhibition": "-8.71%"},
      {"smiles": "COC(=O)c1ccccc1NC(=O)C1CCN(C(=O)N2CCOc3ccccc32)CC1", "inhibition": "4.33%"},
      {"smiles": "Cc1ccc(NC(=O)c2sc3nc(N)c(C#N)cc3c2N)cc1", "inhibition": "5.56%"},
      {"smiles": "O=C(NC1CCCCC1)C1CCC(CNS(=O)(=O)c2ccccc2)CC1", "note": "(configuration not stated)", "inhibition": "-0.098%"},
      {"smiles": "CCOc1ccc(NS(=O)(=O)c2ccc(Cl)c(C(=O)N(C)Cc3cccnc3)c2)cc1", "inhibition": "6.06%"},
      {"smiles": "CCOc1cccc2c1OC1(CCCCC1)N1N=C(c3cccnc3)CC21", "note": "(configuration not stated)", "inhibition": "-4.03%"},
      {"smiles": "COCC(C)OC(=O)c1c(N)n(CCCN2CCOCC2)c2nc3ccccc3nc12", "note": "(configuration not stated)", "inhibition": "10.9%"},
      {"smiles": "CC(OC(=O)CN1C(=O)c2ccccc2C1=O)C(=O)c1ccccc1", "note": "(configuration not stated)", "inhibition": "23%"},
      {"smiles": "COc1ccc(/C(C)=N\\NC(=O)c2ccc(-c3ccccc3)cc2)c(F)c1", "inhibition": "8.03%"},
      {"smiles": "CCOC(=O)c1c(/N=C/C2C(=O)CC(C)(C)CC2=O)sc(C)c1C", "inhibition": "3.91%"},
      {"smiles": "COc1ccc(O)c(/C=N/N=C/c2cccc([N+](=O)[O-])c2)c1", "inhibition": "15.6%"},
      {"smiles": "COc1ccc(OC(C)C(=O)Nc2cccnc2)cc1", "note": "(configuration not stated)", "inhibition": "15.8%"},
      {"smiles": "CC(=O)C1=C(O)C(=O)N(c2ccc(Br)cc2)C1c1ccc([N+](=O)[O-])cc1", "note": "(configuration not stated)", "inhibition": "18.2%"},
      {"smiles": "C=CCn1c(N)c(C(=O)OCC(C)C)c2nc3ccccc3nc21", "inhibition": "74.2% (active)"},
      {"smiles": "COc1cccc(/C=C2/SC(=S)N(CC(=O)NC3C=CS(=O)(=O)C3)C2=O)c1", "note": "(configuration not stated)", "inhibition": "2.32%"},
      {"smiles": "CCCc1nc2c(C)cc(-c3nc4ccccc4n3C)cc2n1Cc1ccc(-c2ccccc2C(=O)O)cc1", "inhibition": "9.96%"},
      {"smiles": "COc1cc(/C=C(\\C#N)c2nc3c(s2)CC(C)CC3)ccc1O", "note": "(configuration not stated)", "inhibition": "40.9% (active)"},
      {"smiles": "COc1ccc(S(=O)(=O)n2cnc3ccccc32)c(C)c1", "inhibition": "2.56%"},
      {"smiles": "COC(=O)c1ccc(NCC(=O)c2ccccc2)cc1", "inhibition": "72.4% (active)"},
      {"smiles": "Cc1c(NC(=O)CSc2cccc3cccnc23)c(=O)n(-c2ccccc2)n1C", "inhibition": "21.8%"},
      {"smiles": "Cc1cc(CNCc2c(C(=O)N(C)Cc3ccccc3)nc3ccccn23)nn1C", "inhibition": "12.9%"},
      {"smiles": "Cc1c(C(=O)N2CCCc3ccccc32)oc2ccccc12", "inhibition": "6.71%"},
      {"smiles": "Cc1csc(NC(=S)Nc2cccc(Cl)c2)n1", "inhibition": "40.6% (active)"},
      {"smiles": "CC(=O)C1=C(O)C(=O)N(c2ccc(S(N)(=O)=O)cc2)C1c1ccccc1F", "note": "(configuration not stated)", "inhibition": "59% (active)"},
      {"smiles": "Cn1cnc2c1c(=O)n(Cc1c(Cl)cccc1Cl)c(=O)n2C", "inhibition": "-5.54%"},
      {"smiles": "Cc1cccc(NC(=O)c2sc3nc(N4CCOCC4)c4c(c3c2N)CCCC4)c1", "inhibition": "0.268%"},
      {"smiles": "COc1cccc(NC(C)=[N+](C)CCNS(=O)(=O)c2ccc(Cl)cc2)c1", "inhibition": "13.5%"},
      {"smiles": "O=C(Cc1c(Cl)cccc1Cl)NC1CC1", "inhibition": "14.9%"},
      {"smiles": "CCO[C@H]1OC(C(=O)O)=C[C@@H](C2CCCCC2)[C@@H]1CCCO", "inhibition": "-6.59%"},
      {"smiles": "COC(=O)c1sccc1NC(=S)Nc1ccc(C)cc1", "inhibition": "-10.8%"},
      {"smiles": "COC(=O)c1cc(NC(=O)CN2CCC(C(N)=O)(N3CCCCC3)CC2)cc(C(=O)OC)c1", "inhibition": "12.5%"},
      {"smiles": "CC(C)(C)C(=O)OCc1nc(-c2ccc(O)c(O)c2)cs1", "inhibition": "-5.74%"},
      {"smiles": "Cc1ccc(C(=O)N(CN2CCCC2=O)c2ccc(F)cc2)cc1", "inhibition": "-13.9%"},
      {"smiles": "CSC1=N/C(=C\\C=C\\c2cccs2)C(=O)S1", "inhibition": "5.36%"},
      {"smiles": "C=CCn1c(C(C)NC(=O)CC)nc2ccccc21", "note": "(configuration not stated)", "inhibition": "8.11%"},
      {"smiles": "CN(C)CCOc1cccc(Br)c1", "inhibition": "7.12%"},
      {"smiles": "Cc1cccc(N(C(=O)c2ccc(CN3CCOCC3)o2)C(C(=O)NC2CCCCC2)c2ccc(F)cc2)c1", "note": "(configuration not stated)", "inhibition": "0.911%"},
      {"smiles": "Cc1cc(C)n(-c2nc(O)cc(=O)[nH]2)n1", "inhibition": "9%"},
      {"smiles": "O=[N+]([O-])c1cc(Cl)cc(/C=N/NC(=S)Nc2cc(S(=O)(=O)N3CCOCC3)ccc2Cl)c1O", "inhibition": "42.1% (active)"},
      {"smiles": "Cc1cccc(N2CCC(NCc3c(C(=O)N4CCCCC4)nc4c(C)cccn34)CC2)c1", "inhibition": "-3.54%"},
      {"smiles": "CCOC(=O)C1=C(NC(=S)NC(=O)c2ccccc2)c2ccccc2CC1(C)C", "inhibition": "-12.1%"},
      {"smiles": "C/C(=N\\NC(=O)c1ccccc1F)c1ccccn1", "inhibition": "57.1% (active)"},
      {"smiles": "COCCCNc1nc2ccccc2nc1NS(=O)(=O)c1ccc(F)cc1", "inhibition": "8.77%"},
      {"smiles": "O=S(=O)(c1ccc(NC(=S)NN=C(C2CC2)C2CC2)cc1)N1CCOCC1", "inhibition": "-24.4%"},
      {"smiles": "CC(CN1CCOCC1)OC(=O)c1ccc(C(C)(C)C)cc1", "note": "(configuration not stated)", "inhibition": "77% (active)"},
      {"smiles": "CSCCC(NC(=O)COc1ccccc1)C(=O)OCC(=O)c1cc2ccccc2o1", "note": "(configuration not stated)", "inhibition": "56.3% (active)"},
      {"smiles": "COc1ccccc1OC(C)C(=O)Nc1ccc(S(=O)(=O)Nc2nccs2)cc1", "note": "(configuration not stated)", "inhibition": "5.98%"},
      {"smiles": "CN1/C(=c2/s/c(=C3/C(=O)N(c4ccccc4)NC3=Nc3ccccc3)n(C)c2=O)C(C)(C)c2ccccc21", "inhibition": "40.6% (active)"},
      {"smiles": "CCOC(=O)[C@H]1CCC[C@@H](NS(=O)(=O)c2ccc(NC(C)=O)cc2)C1", "inhibition": "6.91%"},
      {"smiles": "CC(C)c1ccc(NS(=O)(=O)c2cn(C)c(=O)n(C)c2=O)cc1", "inhibition": "7.41%"},
      {"smiles": "CN(C(=O)COC(=O)Cn1cnc2c1c(=O)n(C)c(=O)n2C)C1(C#N)CCCCC1", "inhibition": "-8.66%"},
      {"smiles": "Cc1ccc(S(=O)(=O)N2CCN(CC(=O)N/N=C/c3cc([N+](=O)[O-])ccc3Cl)CC2)cc1", "inhibition": "-9.95%"},
      {"smiles": "O=C1Nc2ccc([N+](=O)[O-])cc2C1=Nc1cccc(CO)c1", "inhibition": "66% (active)"},
      {"smiles": "O=C1Oc2ccccc2C(=O)/C1=C/c1ccccc1O", "inhibition": "3.82%"},
      {"smiles": "COc1cc(Nc2nc3ccc(Cl)cc3n3cnnc23)cc(OC)c1OC", "inhibition": "-3.66%"},
      {"smiles": "O=C(c1ccc(Cl)s1)N(Cc1nnc(-c2ccccc2Cl)o1)C1CC1", "inhibition": "-57.5%"},
      {"smiles": "Cc1cc(C(F)F)n2nc(C(=O)Nc3ccc(S(=O)(=O)NC45CC6CC(CC(C6)C4)C5)cc3)nc2n1", "inhibition": "10.3%"},
      {"smiles": "CCCc1nc2oc3c(OCC)ncnc3c2c2c1COC(C)(C)C2", "inhibition": "1.23%"},
      {"smiles": "COCCn1c(SCC(=O)Nc2ccccc2F)nc2c(c1=O)SCC2", "inhibition": "10.3%"},
      {"smiles": "CN1CCN(/N=C2/C(=O)Nc3ccc([N+](=O)[O-])cc32)CC1", "inhibition": "2.6%"},
      {"smiles": "O=[N+]([O-])c1cc(S(=O)(=O)CCCN2CCOCC2)ccc1F", "inhibition": "-24.6%"},
      {"smiles": "COC(=O)c1nc2n(n1)C(c1ccc([N+](=O)[O-])cc1)C(C(=O)Nc1ccc(Cl)cc1)=C(C)N2", "note": "(configuration not stated)", "inhibition": "2.59%"},
      {"smiles": "Cn1c(=O)c2c(-c3cccc(Br)c3)c(C#N)c(N)nc2n(C)c1=O", "inhibition": "-4.62%"},
      {"smiles": "CCC(C)NC(=O)N[C@@H](CCSC)C(=O)O", "note": "(some centres not stated)", "inhibition": "3.5%"},
      {"smiles": "O=C(CC1SC(=Nc2ccccc2)N(Cc2ccccn2)C1=O)Nc1cccc(Cl)c1", "note": "(configuration not stated)", "inhibition": "0.604%"},
      {"smiles": "CCc1c(C)sc(NC(=O)c2cccs2)c1C(N)=O", "inhibition": "1.68%"},
      {"smiles": "CCOC(=O)c1cnc(Nc2nc3ccccc3o2)nc1CSC(=S)N1CCCCC1", "inhibition": "44.1% (active)"},
      {"smiles": "C=C(C)C(=O)O[C@H]1C/C(C)=C\\C(=O)/C=C(\\C)[C@H](O)[C@@H]2OC(=O)C(=C)[C@@H]21", "inhibition": "13.2%"},
      {"smiles": "Brc1cc(Br)c(Oc2cc(Br)c(Br)cc2Br)cc1Br", "inhibition": "11.9%"},
      {"smiles": "COc1ccc(NC(=O)CCCC(=O)c2ccccc2)cc1", "inhibition": "-8.49%"},
      {"smiles": "CCCCC(=O)Nc1c2c(nn1-c1ccc([N+](=O)[O-])cc1)CS(=O)(=O)C2", "inhibition": "9.67%"},
      {"smiles": "Cc1ccc(C)c2[nH]c(=O)c(CN(Cc3cccnc3)C(=S)NCc3ccco3)cc12", "inhibition": "5.44%"},
      {"smiles": "O=C(CN1CCN(c2ccc(Cl)cc2)CC1)c1ccccc1", "inhibition": "-15.1%"},
      {"smiles": "Cc1cc(/C=N/NC(=O)CC2(C)OCCO2)c(C)n1-c1ccc(Cl)c(Cl)c1", "inhibition": "-22.8%"},
      {"smiles": "CC(=O)/C(=N\\Nc1ccc(Cl)cc1Cl)Sc1cccc2cccnc12", "inhibition": "50.3% (active)"},
      {"smiles": "NS(=O)(=O)c1ccc(CCNS(=O)(=O)c2cccc3cccnc23)cc1", "inhibition": "-8.92%"}
    ]}
  ]
}
